Among the data in PubChem BioAssay (Tox21) are Potency values, retold here.

Inconclusive results are not listed. Where a call stands in place of a potency, no number is given. Active and inactive are the calls of the source. Calls come from the whole dose curve; as a rule, active = well fitted inhibition curve with a large enough effect in the signal ratio in the repeat runs (not every such curve was filed as active); inconclusive = weak or mixed curves, or effect the other way; inactive = no such curve, though single readings can be large or run the other way; the % refers to the signal ratio.
Potency is the fitted concentration of half-maximal effect.

Bile acid receptor (Homo sapiens), sequence (Q96RI1 whole entry, looked up): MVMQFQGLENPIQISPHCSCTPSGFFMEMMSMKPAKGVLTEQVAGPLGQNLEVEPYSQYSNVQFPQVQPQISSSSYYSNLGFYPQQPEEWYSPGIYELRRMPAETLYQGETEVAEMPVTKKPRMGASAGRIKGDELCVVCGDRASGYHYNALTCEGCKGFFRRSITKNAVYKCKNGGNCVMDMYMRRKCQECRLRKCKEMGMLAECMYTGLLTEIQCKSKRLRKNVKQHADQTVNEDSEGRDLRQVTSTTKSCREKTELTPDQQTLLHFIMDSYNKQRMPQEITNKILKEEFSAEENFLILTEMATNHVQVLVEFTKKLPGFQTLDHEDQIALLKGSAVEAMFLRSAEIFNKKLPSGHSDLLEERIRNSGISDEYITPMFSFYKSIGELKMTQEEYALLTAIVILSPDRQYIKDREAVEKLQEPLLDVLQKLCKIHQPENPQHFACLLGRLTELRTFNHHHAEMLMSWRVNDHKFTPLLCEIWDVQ

The assay has as its target Bile acid receptor (Homo sapiens) (UniProt Q96RI1). Briefly: qHTS assay to identify small molecule antagonists of the farnesoid-X-receptor (FXR) signaling pathway (AID 743217). The note with it: HEK293T FXR-UAS-bla, beta-lactamase ratio, CDCA-stimulated, 16 h; series mostly up to 62.6 µM. The source says:
U.S. Tox21 Program National Center for Advancing Translational Sciences [NCATS] NIH Chemical Genomics Center [NCGC] U.S. Environmental Protection Agency [EPA] National Institutes of Environmental Health Sciences [NIEHS] National Toxicology Program [NTP] U.S. Food and Drug Administration [FDA] Tox21 Assay Overview: The farnesoid-X-receptor (FXR), a nuclear hormone receptor, is highly expressed in liver, intestine, kidney and adrenal cortex. Natural ligands of FXR are the bile acids (Cholic acid, Chenodeoxy cholic acid etc). FXR is an important regulator of diverse metabolic pathways, including the bile acid homeostasis, lipid and glucose metabolisms. FXR regulates the expression of target genes by binding either as a monomer or as a heterodimer with the retinoid X receptor (RXR). Numerous studies have reported that FXR exerts protective function during cholestasis, diabetes, liver regeneration, and cancer. To identify compounds that inhibit FXR signaling, GeneBLAzer FXR-UAS-bla HEK 293T cell line (Invitrogen, Carlsbad, CA) containing a beta-lactamase reporter gene under the control of a UAS response element was used to screen the Tox21 10K compound library.
Tox21 Assay Protocol Summary: FXR-bla cells were dispensed at 5000 cells/5uL/well in 1536-well black wall/clear bottom plates using a Multidrop Combi (Thermo Fisher Scientific, Waltham, MA) dispenser. After the assay plates were incubated at 37C and 5% CO2 for 5 h, 23 nL of compounds dissolved in DMSO, positive controls or DMSO only was transferred to the assay plate by a Pintool station (Kalypsys, San Diego, CA), followed by addition of 1 uL Chenodeoxycholic acid (50 uM, final concentration in the wells). The assay plates were incubated at 37C for 16 h. After 1 uL of LiveBLAzerTM B/G FRET substrate was added using a Bioraptr Flying Reagent Dispenser (FRD) workstation (Beckman Coulter, Indianapolis, IN), the plates were incubated at room temperature for 2 h, and fluorescence intensity was measured by an Envision plate reader (PerkinElmer, Shelton, CT).
In general terms: Quantitative high-throughput screening tests each substance at several concentrations.
Consider `O=Cc1cc(O)ccc1Br`, for which the Potency entry is “inactive”.

As to `Fc1ccc([C@@H]2CCNC[C@H]2COc2ccc3c(c2)OCO3)cc1`, the Potency entry is “inactive”.

On to `O=C(c1ccc(O)cc1O)c1ccc(O)cc1O`, for which the Potency entry is “inactive”.

In the case of `C[n+]1ccn(Cc2ccccc2)c1`, the Potency entry is “inactive”.

On to `O=C(O)c1c(Cl)cccc1Cl`, for which the Potency result was “inactive”.

Turning to `Oc1ccc2c(c1)-c1ccccc1C2`, the Potency entry is “inactive”.

Take `CCCCCCCC/C=C/CCCCCCCC1=NCCN1CCO`: the Potency was 54.9 µM (active).

For the compound `CCCC1O[C@@H]2C[C@H]3[C@@H]4CCC5=CC(=O)C=C[C@]5(C)[C@H]4[C@@H](O)C[C@]3(C)[C@]2(C(=O)CO)O1` (stereo not given in full), the Potency result was “inactive”.

On to `Cc1c(C)c2c(c(C)c1O)CCC(C)(COc1ccc(CC3SC(=O)NC3=O)cc1)O2` (stereo not given), for which the Potency entry is “inactive”.

As to `COc1cccc(N)c1`, the Potency entry is “inactive”.

On to `Nc1c(Cl)cc(Cl)cc1Cl`, for which the Potency entry is “inactive”.

For the compound `CC(C)(C)c1ccc(C(=O)O)cc1`, the Potency entry was “inactive”.

As for `Cc1nc(-c2ccc3c(c2)CCN(CCC2CCC(NC(=O)/C=C/c4ccc(F)cc4)CC2)CC3)no1` (stereo not given), the Potency entry was “inactive”.

`CC1=C(C(=O)OC(C)C)C(c2cccc([N+](=O)[O-])c2)C(C(=O)OC2CN(C(c3ccccc3)c3ccccc3)C2)=C(N)N1` (stereo not given): the Potency was 29.8 µM (active).

Regarding `Oc1ccc2cc(SSc3ccc4cc(O)ccc4c3)ccc2c1`, the Potency entry is “inactive”.

In the case of `Cc1ccc(-n2nc(C(C)(C)C)cc2NC(=O)Nc2ccc(OCCN3CCOCC3)c3ccccc23)cc1`, the Potency was 16.8 µM (active).

In the case of `Cc1onc(-c2ccccc2Cl)c1C(=O)N[C@@H]1C(=O)N2[C@@H]1SC(C)(C)[C@@H]2C(=O)O`, the Potency result was “inactive”.

For `Nc1ccccc1O`, the Potency result was “inactive”.

For the compound `CCCCN(CCCC)C(=O)N(CCCC)CCCC`, the Potency result is “inactive”.

With `CO[Si](CCCNc1ccccc1)(OC)OC`, the Potency entry was “inactive”.

`COc1cc(/C=C/C(=O)O[C@H]2CC[C@]34C[C@]35CC[C@]3(C)[C@@H]([C@H](C)CCC=C(C)C)CC[C@@]3(C)[C@@H]5CC[C@H]4C2(C)C)ccc1O`: the Potency entry is “inactive”.

`O=c1cccccc1O`: the Potency result is “inactive”.

Consider `CNC(=O)c1ccccc1`, for which the Potency result was “inactive”.

As for `O=C1c2c(O)ccc(Nc3ccc(CCO)cc3)c2C(=O)c2c([N+](=O)[O-])ccc(O)c21`, the Potency entry is “inactive”.

For `CSc1ccc2c(c1)C(N1CCN(C)CC1)Cc1ccccc1S2` (stereo not given), the Potency entry is “inactive”.

Turning to `Cc1cc(O)c(C(C)(C)C)cc1C(C)(C)C`, the Potency is 49 µM (active).

With `C[C@H]1[C@H]2CC[C@H]3[C@@H]4CC=C5C[C@@H](N(C)C)CC[C@]5(C)[C@H]4CC[C@]23CN1C`, the Potency entry was “inactive”.

Consider `Nc1ccc2cc(S(=O)(=O)O)cc(O)c2c1N=Nc1ccccc1C(F)(F)F`, for which the Potency entry was “inactive”.

Consider `COCCCC/C(=N\OCCN)c1ccc(C(F)(F)F)cc1`, for which the Potency result was “inactive”.

Regarding `O=C1CCCCCN1SSN1CCCCCC1=O`, the Potency entry was “inactive”.

`Cc1cc(O)c(Cl)c(C)c1Cl`: the Potency is 49 µM (active).

As for `Cn1cc(C(=O)[C@@H]2CCc3nc[nH]c3C2)c2ccccc21`, the Potency result is “inactive”.

On to `O=CC=C(c1ccccc1)c1ccccc1`, for which the Potency entry is “inactive”.

On to `COc1cc(-c2ccc(N=C=O)c(OC)c2)ccc1N=C=O`, for which the Potency result is “inactive”.

Regarding `Cc1[nH]cnc1C[C@H]1CCc2c(C)c3ccccc3n2C1=O`, the Potency entry was “inactive”.

In the case of `Cc1cc(O)c2ccccc2c1O`, the Potency is 16.8 µM (active).

Regarding `CC1=C(/C=C/C(C)=C/C=C/C(C)=C/C=O)C(C)(C)CCC1`, the Potency was 61.3 µM (active).

On to `N/C(=N\N=C\c1ccc(Cl)cc1)N/N=C/c1ccc(Cl)cc1`, for which the Potency entry was “inactive”.

On to `CN(C)c1ccc(SC#N)cc1`, for which the Potency result is “inactive”.

As for `C[C@H](CCC(=O)O)[C@H]1CC[C@H]2[C@@H]3CC[C@@H]4C[C@H](O)CC[C@]4(C)[C@H]3CC[C@]12C`, the Potency result is “inactive”.
